Measurements reported in PubChem BioAssay (Tox21).
Inconclusive results are not listed. Calls of active or inactive are those of the source. Unless noted, calls come from the whole dose curve; as a rule, active = well fitted curve in the direction sought with a large enough effect in the repeat runs; inconclusive = weak or mixed curves; inactive = no such curve, though single readings can be large; an effect the other way counts as inactive or inconclusive.

Key:
[1] = molecular target: Thyrotropin-releasing hormone receptor (Homo sapiens) (UniProt P34981); experiment: qHTS assay to identify small molecule agonists of the thyrotropin-releasing hormone receptor (TRHR) signaling pathway (AID 1346891; calls by dose curve;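 note: HEK293 cells expressing TRHR with calcium dye readout; series mostly up to about 58 µM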)
Method in brief: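 Kinetic fluorescence (3 min, 1 s intervals) reported intracellular calcium after compound transfer onto TRHR-Hek293 cells pre-loaded with dye for 2 h at 37 °C.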

[2] = Human pregnane X receptor (PXR) small molecule agonists, qHTS cell viability counter screen (AID 1346977); note: nearly all actives have a fitted effect of over 50% in size
Method in brief: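 HepG2 cells stably carrying the PXR-Luc reporter are cultured with 5% charcoal-stripped FBS and treated with compounds for 24hr. CellTiter-Fluor is added at 23hr and fluorescence is read after 1hr.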

[3] = Caspase-3/7 induction in HepG2 cells by small molecules, qHTS assay (AID 1346978); note: nearly all actives have a fitted effect of over 15% in size
Method in brief: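 Wild-type HepG2 cells (2,000/well) were settled 5 h at 37 C, 5% CO2, then exposed to compounds in DMSO for 17 h. Caspase-3/7 activity was read by luminescence 30 min after adding Caspase-Glo 3/7 reagent at room temperature.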

[4] = Caspase-3/7 induction in CHO-K1 cells by small molecules, qHTS cell viability counter screen (AID 1346979); note: nearly all actives have a fitted effect of over 35% in size
Method in brief: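 Seeding: 1,500 CHO-K1 cells/well. Rest: 5hr, 37C. Treatment: compounds in DMSO, 16hr. Read: CellTiter-Fluor, 1hr, fluorescence.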

[5] = Caspase-3/7 induction in CHO-K1 cells by small molecules, qHTS assay (AID 1346980); note: nearly all actives have a fitted effect of over 15% in size
Method in brief: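 Wild-type cells were seeded at 1,500 per well and settled 5 hr at 37 C, 5% CO2, then exposed to DMSO-dissolved compounds for 17 hr. Caspase-Glo 3/7 reagent was added, and luminescence was read after 30min at room temperature.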

[6] = Caspase-3/7 induction in HepG2 cells by small molecules, qHTS cell viability counter screen (AID 1346981); note: series mostly up to about 92 µM; nearly all actives have a fitted effect of over 30% in size
Method in brief: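 Steps: seed 2,000 HepG2 cells per well; incubate 5 hr at 37 C; pin-add compounds in DMSO; incubate 16 hr; add CellTiter-Fluor; after 1 hr at 37 C and 5% CO2, read fluorescence.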

[7] = molecular target: Nuclear receptor subfamily 1 group I member 2 (Homo sapiens) (UniProt O75469); experiment: Human pregnane X receptor (PXR) small molecule agonists, qHTS assay (AID 1346982); note: nearly all actives have a fitted effect of over 35% in size; note: potency is the fitted concentration of half-maximal effect
Method in brief: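 Agonist mode qHTS: PXR-Luc HepG2 cells plated 5 hr before DMSO-dissolved compounds were pinned in, cultured 24 hr at 37 C, 5% CO2; ONE-Glo luminescence readout.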

[8] = molecular target: Cytochrome P450 2D6 (Homo sapiens) (UniProt P10635); experiment: Cytochrome P450 Family 2 Subfamily D Member 6 (CYP2D6) small molecule antagonists: luciferase reporter qHTS assay (AID 1671196); note: nearly all actives have a fitted effect of over 50% in size; note: potency is the fitted concentration of half-maximal effect
Method in brief: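 P450-Glo format: CYP2D6 converts a proluciferin substrate to luciferin in an NADPH-driven reaction lasting 1 h at room temperature. Light output, proportional to CYP2D6 activity, reflects interference by test chemicals.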

[9] = molecular target: Cytochrome P450 2C19 (Homo sapiens) (UniProt P33261); experiment: Cytochrome P450 Family 2 Subfamily C Member 19 (CYP2C19) small molecule antagonists: luciferase reporter qHTS assay (AID 1671197); note: nearly all actives have a fitted effect of over 65% in size; note: potency is the fitted concentration of half-maximal effect
Method in brief: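 First, compounds are pinned into enzyme-substrate mix and held 10 min at room temperature. Second, NADPH regeneration solution is added and plates incubate 1 h at 37C. Third, detection reagent is added and luminescence read after 20 min.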

[10] = molecular target: Cytochrome P450 2C9 (Homo sapiens) (UniProt P11712); experiment: Cytochrome P450 Family 2 Subfamily C Member 9 (CYP2C9) small molecule antagonists: luciferase reporter qHTS assay (AID 1671198); note: nearly all actives have a fitted effect of over 50% in size; note: potency is the fitted concentration of half-maximal effect
Method in brief: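 CYP2C9 activity was measured with a P450-Glo proluciferin substrate. Enzyme–substrate mix was held with compound for 10 min at room temperature, then NADPH regeneration solution was added for 1 h at 37C. Luciferin product was read as luminescence.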

[11] = molecular target: Voltage-gated inwardly rectifying potassium channel KCNH2 (Homo sapiens) (UniProt Q12809); experiment: Human Ether-a-go-go-Related Gene (hERG) channel small molecule antagonists: fluorescence cell-based qHTS assay (AID 1671200);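 note: hERG-expressing U2OS cells given a thallium stimulus after FluxOR II dye loading; series mostly up to about 77 µM; nearly all actives have a fitted effect of over 50% in size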
Method in brief: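 First, 1000 cells per well are seeded and cultured overnight at 37 C. Next, FluxOR II dye is loaded for 1 h at room temperature, protected from light. After 10 more minutes, stimulus is added and fluorescence is read.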

[12] = molecular target: Cytochrome P450 3A4 (Homo sapiens) (UniProt P08684); experiment: Cytochrome P450 Family 3 Subfamily A Member 4 (CYP3A4) small molecule antagonists: luciferase reporter qHTS assay (AID 1671201)
Method in brief: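 Enzyme and proluciferin substrate are mixed with test chemicals for 10 min, then NADPH regeneration system drives turnover for 1 h at room temperature. A detection reagent halts the reaction; luminescence after 20 min gives relative activity.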

[13] = molecular target: Cytochrome P450 1A2 (Homo sapiens) (UniProt P05177); experiment: Cytochrome P450 Family 1 Subfamily A Member 2 (CYP1A2) small molecule antagonists: luciferase reporter qHTS assay (AID 1671199); note: nearly all actives have a fitted effect of over 50% in size; note: potency is the fitted concentration of half-maximal effect
Method in brief: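 Inhibition of CYP1A2 conversion of proluciferin to luciferin, detected by luminescence. Reaction run 1 h at room temperature with NADPH regeneration after brief compound preincubation.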

[14] = molecular target: Nuclear receptor subfamily 1 group I member 2 (Rattus norvegicus) (UniProt Q9R1A7); experiment: Rat pregnane X receptor (rPXR) activation by small molecules, qHTS assay (AID 1346983); details: rPXR luciferase reporter cells, One-Glo luminescence, 24 h; max activation: active compounds read high; note: nearly all actives have a fitted effect of over 20% in size
Method in brief: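 Cell-based rPXR luciferase reporter assay, 2,000 cells per well, rested 5hr at 37 C before compound addition in DMSO, then 24 hr at 37 C. One-Glo reagent was added and luminescence read after 30 min at room temperature.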

[15] = molecular target: Nuclear receptor subfamily 1 group I member 2 (Homo sapiens) (UniProt O75469); experiment: CYP3A4 induction through human pregnane X receptor (PXR) by small molecules, qHTS assay (AID 1346984); note: nearly all actives have a fitted effect of over 40% in size
Method in brief: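 Steps: seed DPX-2 cells, 5 hr at 37C; pin-transfer compounds; 24 hr at 37C; add Luciferin-IPA (3uM final), 3 hr at 37C; add One-Glo, 30 min RT; read luminescence.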

[16] = molecular target: Nuclear receptor subfamily 1 group I member 2 (Homo sapiens) (UniProt O75469); experiment: Human pregnane X receptor (PXR) activation by small molecules, qHTS assay (AID 1346985); note: nearly all actives have a fitted effect of over 40% in size
Method in brief: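 DPX-2 cells (HepG2 co-transfected with a PXR response element and a CYP3A4-promoter luciferase construct) were seeded at 2,000 per well, rested 5 hr at 37C, then exposed to DMSO-dissolved compounds for 24 hr. Activation was read as luciferase luminescence.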
% is set by controls: 0 for no effect and ±100 for the full control effect.

Chain of Cytochrome P450 2D6 (Homo sapiens) (P10635 whole entry, looked up): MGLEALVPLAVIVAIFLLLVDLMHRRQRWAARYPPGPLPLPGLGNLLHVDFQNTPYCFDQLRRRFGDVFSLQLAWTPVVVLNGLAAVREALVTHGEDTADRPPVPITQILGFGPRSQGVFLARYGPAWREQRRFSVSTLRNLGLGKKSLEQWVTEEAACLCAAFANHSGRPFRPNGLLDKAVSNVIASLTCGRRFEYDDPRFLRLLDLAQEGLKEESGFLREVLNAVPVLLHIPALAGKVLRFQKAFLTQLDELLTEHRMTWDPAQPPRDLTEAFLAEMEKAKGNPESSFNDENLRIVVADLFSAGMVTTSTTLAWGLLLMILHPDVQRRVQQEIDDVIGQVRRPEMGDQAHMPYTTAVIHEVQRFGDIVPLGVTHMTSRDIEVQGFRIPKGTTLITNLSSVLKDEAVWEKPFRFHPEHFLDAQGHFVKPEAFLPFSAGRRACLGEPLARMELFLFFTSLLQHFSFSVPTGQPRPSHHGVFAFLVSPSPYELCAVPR
Chain of Voltage-gated inwardly rectifying potassium channel KCNH2 (Homo sapiens) (Q12809 whole entry, looked up): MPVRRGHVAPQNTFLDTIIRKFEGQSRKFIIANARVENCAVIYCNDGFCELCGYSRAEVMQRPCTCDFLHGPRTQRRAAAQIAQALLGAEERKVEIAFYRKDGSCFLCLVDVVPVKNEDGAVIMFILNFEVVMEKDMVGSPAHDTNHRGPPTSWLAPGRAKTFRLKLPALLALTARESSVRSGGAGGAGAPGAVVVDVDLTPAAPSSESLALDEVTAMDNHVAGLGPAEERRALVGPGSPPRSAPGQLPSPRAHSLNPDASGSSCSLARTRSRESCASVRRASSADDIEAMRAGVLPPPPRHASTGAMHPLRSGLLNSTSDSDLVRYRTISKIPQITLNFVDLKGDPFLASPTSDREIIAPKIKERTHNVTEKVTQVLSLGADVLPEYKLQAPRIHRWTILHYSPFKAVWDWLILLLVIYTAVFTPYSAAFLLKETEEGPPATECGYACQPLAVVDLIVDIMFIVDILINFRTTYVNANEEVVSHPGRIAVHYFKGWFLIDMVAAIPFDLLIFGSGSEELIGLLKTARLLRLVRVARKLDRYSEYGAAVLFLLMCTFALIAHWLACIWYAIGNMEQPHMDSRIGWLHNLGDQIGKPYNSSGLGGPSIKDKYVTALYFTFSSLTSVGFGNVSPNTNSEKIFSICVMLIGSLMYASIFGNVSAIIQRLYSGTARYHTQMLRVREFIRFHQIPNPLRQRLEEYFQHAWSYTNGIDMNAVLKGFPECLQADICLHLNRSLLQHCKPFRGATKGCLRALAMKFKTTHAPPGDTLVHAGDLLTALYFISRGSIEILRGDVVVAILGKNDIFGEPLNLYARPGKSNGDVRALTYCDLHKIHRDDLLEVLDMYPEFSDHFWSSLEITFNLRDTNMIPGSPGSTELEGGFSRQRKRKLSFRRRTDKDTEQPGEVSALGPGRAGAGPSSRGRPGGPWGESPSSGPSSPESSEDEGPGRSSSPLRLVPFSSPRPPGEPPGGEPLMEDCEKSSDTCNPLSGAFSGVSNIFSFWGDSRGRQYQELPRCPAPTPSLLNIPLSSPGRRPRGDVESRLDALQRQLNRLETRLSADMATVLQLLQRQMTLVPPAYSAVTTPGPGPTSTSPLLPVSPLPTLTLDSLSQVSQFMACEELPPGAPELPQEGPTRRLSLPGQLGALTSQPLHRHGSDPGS
Chain of Cytochrome P450 2C9 (Homo sapiens) (P11712 whole entry, looked up): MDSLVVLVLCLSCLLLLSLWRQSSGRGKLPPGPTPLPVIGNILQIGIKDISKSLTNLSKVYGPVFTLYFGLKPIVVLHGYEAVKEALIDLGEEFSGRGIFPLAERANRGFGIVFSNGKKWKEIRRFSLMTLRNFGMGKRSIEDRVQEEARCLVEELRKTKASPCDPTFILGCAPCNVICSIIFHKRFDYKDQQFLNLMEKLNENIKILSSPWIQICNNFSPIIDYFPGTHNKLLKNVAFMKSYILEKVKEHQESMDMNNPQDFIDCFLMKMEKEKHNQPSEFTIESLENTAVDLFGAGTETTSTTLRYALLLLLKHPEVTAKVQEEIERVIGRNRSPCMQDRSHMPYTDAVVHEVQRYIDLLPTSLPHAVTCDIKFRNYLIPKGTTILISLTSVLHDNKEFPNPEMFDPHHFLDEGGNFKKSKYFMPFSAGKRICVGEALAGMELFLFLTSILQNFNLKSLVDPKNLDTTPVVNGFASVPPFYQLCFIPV
Chain of Thyrotropin-releasing hormone receptor (Homo sapiens) (P34981 whole entry, looked up): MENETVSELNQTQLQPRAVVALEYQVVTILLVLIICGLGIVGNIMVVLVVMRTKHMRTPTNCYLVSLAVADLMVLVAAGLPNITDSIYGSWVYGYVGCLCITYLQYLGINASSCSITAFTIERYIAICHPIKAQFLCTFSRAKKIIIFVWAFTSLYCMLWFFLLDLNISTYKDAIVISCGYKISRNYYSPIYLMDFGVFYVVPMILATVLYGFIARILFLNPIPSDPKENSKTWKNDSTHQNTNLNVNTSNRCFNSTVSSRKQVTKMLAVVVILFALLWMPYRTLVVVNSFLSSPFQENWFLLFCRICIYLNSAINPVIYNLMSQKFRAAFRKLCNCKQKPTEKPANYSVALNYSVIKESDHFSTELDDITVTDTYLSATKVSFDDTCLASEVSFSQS
Chain of Cytochrome P450 1A2 (Homo sapiens) (P05177 whole entry, looked up): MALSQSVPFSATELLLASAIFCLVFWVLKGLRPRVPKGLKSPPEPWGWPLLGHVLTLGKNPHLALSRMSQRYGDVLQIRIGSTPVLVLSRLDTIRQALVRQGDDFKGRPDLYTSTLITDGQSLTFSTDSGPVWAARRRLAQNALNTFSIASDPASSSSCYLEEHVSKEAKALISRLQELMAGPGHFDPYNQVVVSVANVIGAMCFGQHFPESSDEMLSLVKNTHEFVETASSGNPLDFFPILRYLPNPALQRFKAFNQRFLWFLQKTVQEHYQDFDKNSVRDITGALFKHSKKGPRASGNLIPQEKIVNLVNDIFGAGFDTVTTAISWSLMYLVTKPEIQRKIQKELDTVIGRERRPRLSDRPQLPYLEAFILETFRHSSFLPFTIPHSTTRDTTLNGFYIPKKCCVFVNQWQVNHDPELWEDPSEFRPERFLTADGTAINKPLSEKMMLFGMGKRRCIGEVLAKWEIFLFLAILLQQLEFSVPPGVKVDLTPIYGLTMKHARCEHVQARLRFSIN
Chain of Cytochrome P450 3A4 (Homo sapiens) (P08684 whole entry, looked up): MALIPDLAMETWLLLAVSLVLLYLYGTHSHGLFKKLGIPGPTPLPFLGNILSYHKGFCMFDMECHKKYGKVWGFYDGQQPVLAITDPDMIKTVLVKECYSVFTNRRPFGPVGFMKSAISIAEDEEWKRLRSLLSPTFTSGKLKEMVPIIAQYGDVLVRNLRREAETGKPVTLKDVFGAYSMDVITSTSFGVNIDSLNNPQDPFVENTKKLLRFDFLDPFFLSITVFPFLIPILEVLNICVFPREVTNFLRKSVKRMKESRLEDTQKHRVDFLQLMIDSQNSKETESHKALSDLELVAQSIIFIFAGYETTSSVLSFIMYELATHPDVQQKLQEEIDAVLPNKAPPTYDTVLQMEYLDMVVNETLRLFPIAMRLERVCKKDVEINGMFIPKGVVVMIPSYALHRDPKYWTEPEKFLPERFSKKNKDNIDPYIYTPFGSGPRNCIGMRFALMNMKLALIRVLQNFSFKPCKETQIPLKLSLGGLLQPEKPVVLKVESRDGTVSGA
Chain of Nuclear receptor subfamily 1 group I member 2 (Homo sapiens) (O75469 whole entry, looked up): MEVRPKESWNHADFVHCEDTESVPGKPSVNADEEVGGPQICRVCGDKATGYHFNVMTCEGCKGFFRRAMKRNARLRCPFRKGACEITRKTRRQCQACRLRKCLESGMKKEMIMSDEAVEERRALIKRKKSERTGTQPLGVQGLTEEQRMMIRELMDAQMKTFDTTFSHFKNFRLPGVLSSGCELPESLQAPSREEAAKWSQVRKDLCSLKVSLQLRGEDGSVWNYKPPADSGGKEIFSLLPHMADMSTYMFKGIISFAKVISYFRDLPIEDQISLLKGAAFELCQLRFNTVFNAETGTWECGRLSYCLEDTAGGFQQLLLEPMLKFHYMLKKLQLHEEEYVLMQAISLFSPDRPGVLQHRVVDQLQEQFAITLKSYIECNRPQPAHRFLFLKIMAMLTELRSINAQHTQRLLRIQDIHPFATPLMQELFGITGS
Chain of Cytochrome P450 2C19 (Homo sapiens) (P33261 whole entry, looked up): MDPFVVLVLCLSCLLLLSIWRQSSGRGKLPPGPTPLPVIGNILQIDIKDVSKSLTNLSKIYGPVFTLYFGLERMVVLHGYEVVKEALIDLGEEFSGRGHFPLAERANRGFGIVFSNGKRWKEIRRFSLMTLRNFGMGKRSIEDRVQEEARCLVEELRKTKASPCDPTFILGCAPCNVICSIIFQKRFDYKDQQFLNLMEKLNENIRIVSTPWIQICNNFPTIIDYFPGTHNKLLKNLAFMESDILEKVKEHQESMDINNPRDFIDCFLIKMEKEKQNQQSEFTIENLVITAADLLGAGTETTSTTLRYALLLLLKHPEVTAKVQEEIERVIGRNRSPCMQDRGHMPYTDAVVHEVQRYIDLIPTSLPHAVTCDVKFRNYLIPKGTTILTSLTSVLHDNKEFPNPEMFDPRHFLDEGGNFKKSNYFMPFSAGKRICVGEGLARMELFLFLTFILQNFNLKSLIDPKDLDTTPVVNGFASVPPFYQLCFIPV
Chain of Nuclear receptor subfamily 1 group I member 2 (Rattus norvegicus) (Q9R1A7 whole entry, looked up): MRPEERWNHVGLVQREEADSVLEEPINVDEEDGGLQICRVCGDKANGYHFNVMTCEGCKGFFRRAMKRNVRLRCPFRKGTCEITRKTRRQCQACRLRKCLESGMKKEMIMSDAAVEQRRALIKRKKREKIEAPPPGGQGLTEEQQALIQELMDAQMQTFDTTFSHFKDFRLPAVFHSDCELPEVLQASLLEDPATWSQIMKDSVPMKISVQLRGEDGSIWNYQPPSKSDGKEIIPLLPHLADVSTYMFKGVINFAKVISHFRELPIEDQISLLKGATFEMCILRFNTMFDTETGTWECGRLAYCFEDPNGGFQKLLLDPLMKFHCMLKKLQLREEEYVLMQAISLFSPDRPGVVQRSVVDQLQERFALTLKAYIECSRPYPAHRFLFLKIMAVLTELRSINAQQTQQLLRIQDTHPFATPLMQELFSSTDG

CC(C)(C)N(CCO)CCO
inactive: outcome [1] | Potency [2] | outcome [3] | Potency [4] | outcome [5] | outcome [6] | Potency [8] | Potency [9] | Potency [10] | Potency [11] | Potency [12]
active: Potency [7] 63.1 µM

CCCCCCCCCCCCCCCCCC(=O)OCCCCCCCCCCCCCC(C)C
inactive: outcome [1] | Potency [2] | outcome [3] | Potency [4] | outcome [5] | outcome [6] | Potency [7] | Potency [8] | Potency [9] | Potency [13] | Potency [11] | Potency [12]

CN(C)N=Nc1ccccc1
inactive: outcome [1] | Potency [2] | outcome [3] | Potency [4] | outcome [5] | outcome [6] | Potency [7] | Potency [8] | Potency [9] | Potency [10] | Potency [13] | Potency [11] | Potency [12]

OCCCCCCO
inactive: outcome [1] | Potency [2] | outcome [3] | Potency [4] | outcome [5] | outcome [6] | Potency [7] | Potency [11]
active: Potency [8] 36 µM | Potency [9] 12.8 µM | Potency [13] 40.4 µM

Nc1cc(C(Cl)=C(Cl)Cl)c(S(N)(=O)=O)cc1S(N)(=O)=O
inactive: outcome [1] | Potency [2] | outcome [3] | Potency [4] | outcome [5] | outcome [6] | Potency [7] | max activation [14] -3.29% | Potency [15] | Potency [16] | Potency [8] | Potency [11]

CC(C)=CC(=O)O
inactive: outcome [1] | Potency [2] | outcome [3] | Potency [4] | outcome [5] | outcome [6] | Potency [7] | Potency [8] | Potency [9] | Potency [10] | Potency [11] | Potency [12]

CC(C)[C@H](N)C(=O)OCCOCn1cnc2c(=O)[nH]c(N)nc21
inactive: outcome [1] | Potency [2] | outcome [3] | Potency [4] | outcome [5] | outcome [6] | Potency [7] | max activation [14] -4.04% | Potency [15] | Potency [16] | Potency [8] | Potency [13] | Potency [11]

CCCCC=O
active: Potency [9] 71 µM | Potency [10] 79.6 µM
inactive: outcome [1] | Potency [2] | outcome [3] | Potency [4] | outcome [5] | outcome [6] | Potency [7] | Potency [8] | Potency [13] | Potency [11] | Potency [12]

O=C1CC2(CCCC2)CC(=O)N1
inactive: outcome [1] | Potency [2] | outcome [3] | Potency [4] | outcome [5] | outcome [6] | Potency [7] | Potency [8] | Potency [9] | Potency [10] | Potency [13] | Potency [11] | Potency [12]
